From PubChem BioAssay
In the library only some 4.8% were active in any assay of this set; here they are far more common.
DAX1 inh-1: NR0B1 (DAX1) inhibition; P51843; AID 504766; 0.99% of 340,000 active; HEK293 Gal4-DAX1 luciferase reporter, luminescence; inhibition, % at 6.75 µM;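 active means inhibition above the mean over all tested compounds plus 3 SD, cut at about 4.2% in these data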;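 further: 0% = DAX1-transfected cells with DMSO and 100% = empty-vector control cells with DMSO; inhibition shows as a rise in luminescence from relieved DAX1 repression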
DAX1 inh-2: blocks DAX1 repression of SF-1 activated StAR promoter; HEK293T StAR-luciferase reporter, SF-1/DAX-1 repression relief; inhibition, % at 6.8 µM; 1.1% of 370,000 active;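 active means inhibition above the mean over all tested compounds plus 3 SD, cut at about 3.6% in these data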;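 further: 0% = DAX-1 cells with DMSO and 100% = cells lacking DAX-1 with DMSO; higher inhibition means more luminescence from relief of DAX-1 repression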
ssDAF-12 act: activates DAF-12 receptor from parasite S. stercoralis | activation, % at 6.8 µM | 1% of 370,000 active | HEK293 ssDAF-12/GRIP1 lit1-tk-luc reporter, luminescence; % of 3 µM dafachronic acid response | AID 652126;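 active means activation above the mean over all tested compounds plus 3 SD, cut at about 0.9% in these data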;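 further: 0% = DMSO-only wells and 100% = 3 µM delta7-dafachronic acid wells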
hcDAF-12 act: activates DAF-12 receptor from parasite H. contortus. AID 652067. 1.4% of 370,000 active. activation, % at 6.8 µM. HEK293 hcDAF-12 lit1-tk-luc reporter, luminescence; 0% DMSO, 100% Δ7-dafachronic acid;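 active means activation above the mean of all tested compounds plus 3 SD, cut at about 5.5% in these data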;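 further: 100% = response to 3 µM Δ7-dafachronic acid high control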
SMARCA2 activ: SMARCA2 function activation, primary screen | MG213 cells, MMTV-luciferase reporter, dexamethasone, overnight | activation, % at 9.1 µM | 1% of 370,000 active | AID 652017; in the data active means activation above about 7.8%;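 further: 0% = vehicle wells and 100% = reference activator wells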
hgDAF-12 ag: activates the H. glycines DAF-12 receptor ligand-binding domain; HEK293 GAL4-hgDAF12 UAS-luciferase reporter, agonist luminescence; normalized to butyrate control; activation, % at 6.8 µM; 1.8% of 370,000 active;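 active means activation above a cutoff set at the mean of all screened compounds plus 3 SD, cut at about 10% in these data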;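 further: 0% = DMSO wells and 100% = sodium butyrate wells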
hgDAF12 conf: hgDAF-12 agonism, confirmation assay | shares compounds with hgDAF-12 ag | HEK293 GAL4-hgDAF12 luciferase reporter, agonist mode; percent of butyrate response | activation, % at 6.8 µM | 80% of 3,300 active | AID 743050;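 active means mean activation over triplicate wells above the hit cutoff derived from the earlier primary screen, cut at about 11% in these data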;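 further: 0% = DMSO low control and 100% = 2 mM sodium butyrate high control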
LXRb DAF12 ctr: LXR-beta agonism as DAF-12 counter-screen; shares compounds with hgDAF-12 ag; HEK293 Gal4-LXR luciferase reporter, 24 h; activation, % at 6.8 µM; 3,300 tested, under 10 active;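 active means mean activation of the triplicate above a set limit carried over from the primary screen, none filed active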
Target sequence (P55055 whole entry, looked up, the tested form may be a part): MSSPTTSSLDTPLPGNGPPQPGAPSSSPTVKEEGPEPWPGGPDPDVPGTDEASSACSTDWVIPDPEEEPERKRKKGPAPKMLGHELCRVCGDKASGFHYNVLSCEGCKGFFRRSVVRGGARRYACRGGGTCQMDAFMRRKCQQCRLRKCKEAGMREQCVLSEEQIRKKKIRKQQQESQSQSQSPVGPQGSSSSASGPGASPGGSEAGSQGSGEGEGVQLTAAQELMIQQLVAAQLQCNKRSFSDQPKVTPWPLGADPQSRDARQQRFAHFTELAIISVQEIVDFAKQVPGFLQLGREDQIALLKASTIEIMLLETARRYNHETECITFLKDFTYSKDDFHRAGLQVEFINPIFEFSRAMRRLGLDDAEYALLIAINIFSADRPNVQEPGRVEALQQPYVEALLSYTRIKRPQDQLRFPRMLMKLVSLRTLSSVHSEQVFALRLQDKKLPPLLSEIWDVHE
* marks the source's active call; other numbers are inactive results; x = not tested or not shown.

SMILES	DAX1 inh-1	DAX1 inh-2	ssDAF-12 act	hcDAF-12 act	SMARCA2 activ	hgDAF-12 ag	hgDAF12 conf	LXRb DAF12 ctr
O=C(N/N=C/c1ccc(OC(=O)c2ccco2)cc1)c1ccccn1	x	4.0*	0	3	7	17*	15*	1
Cc1ccc2nc(-c3ccc(NC(=O)CSc4nnc(-c5cc(C)[nH]n5)n4N)cc3)sc2c1	x	4.4*	0	1	1	13*	11*	1
Cc1ccc(Nc2nc(N)nc(CSc3ncccn3)n2)cc1	2	2	1	3	4	16*	14*	1
CC(C)CN1C(=O)[C@]2(CC(=O)N(C)C2c2ccccc2)c2cc(-n3cc(-c4ccccc4)nn3)ccc21 (stereo not given in full)	x	-2	-2	-3	-6	0	x	x
CCn1c(SCc2nc3ccccc3s2)nnc1-c1ccccc1	0	0	1	5	4	6	x	x
COc1ccc(NC(=O)CSc2nc3ccsc3c(=O)n2CCC(=O)O)c(OC)c1	0	0	-1	1	4	14*	1	0
CCNC(=O)C1(C)CCN1CCS(=O)(=O)c1ccc(C)cc1 (stereo not given)	x	1	-1	-1	-3	1	x	x
O=C(NCC1CC1)c1ccc2c3n(nc2c1)-c1ccccc1CO3	-1	3	1	4	7	14*	17*	1
O=C(CC(Nc1ccc(Cl)cc1)C(=O)O)c1ccccc1 (stereo not given)	1	3	1.2*	4	4	14*	20*	1
CCOc1cc(/C=C/c2nc3ccccc3c(=O)[nH]2)ccc1O	1	1	-1	2	3	6	x	x
O=C(O)CC1=C(Nc2ccccc2)C(=O)N(c2ccccc2)C1c1ccc(F)cc1 (stereo not given)	0	2	-1	3	1	18*	11*	0
Clc1cccc(Cl)c1C[n+]1cccc2ccccc21	0	-1	-1	0	-7	-4	x	x
COc1ccccc1Nc1nc(-c2c(C)nc3ncccn23)cs1	-3	-3	-3	-4	-6	-7	x	x
N#Cc1ccc(Oc2ccc(C#N)c(C#N)c2)cc1C#N	0	1	-1	1	-3	-1	x	x
O=C(N/N=C\C=C\c1ccco1)c1cc(-c2ccc3ccccc3c2)n[nH]1	4	3	1	4	4	16*	7	0
COc1ccc(Nc2nnc(-c3ccc4c(c3)OCO4)o2)cc1	x	3	1.5*	5.8*	4	22*	18*	1
O=C(c1ccc(CS(=O)Cc2ccc(Cl)cc2)o1)N1CCN(C2CCCCC2)CC1 (stereo not given)	1	-1	-1	-1	0	-1	x	x
CC(C(=O)N1CCc2ccccc21)N1CCN(S(=O)(=O)c2cccs2)CC1 (stereo not given)	-1	0	-1	-1	2	-1	x	x
Cc1noc(C)c1C(=O)OC(C)C(=O)c1c[nH]c2ccccc12 (stereo not given)	1	-1	-1	0	-3	0	x	x
Cc1ccc2cc(C=O)c(N3CCOCC3)nc2c1C	0	0	-2	-1	1	1	x	x
Cc1ccc(C)c(NC(=O)c2nc(Cl)ccc2Cl)c1	1	0	0	4	-1	14*	5	0
O=C(NCc1ccc(Cl)cc1)c1cnn2ccccc12	1	3.8*	0	3	3	18*	13*	1
Cc1ccc(C(=O)NCCc2nnc3ccc(NCc4ccc5c(c4)OCO5)nn23)cc1	-1	0	-1	-1	6	0	x	x
CCCCn1c(N)c(N(CC(C)C)C(=O)c2oc3ccc(OCC)cc3c2C)c(=O)[nH]c1=O	0	-2	-1	1	-3	-3	x	x
O=c1cc(-c2ccccc2)oc2ccc(O)cc12	7.8*	2	-1	3	4	17*	14*	1
SMILES	DAX1 inh-1	DAX1 inh-2	ssDAF-12 act	hcDAF-12 act	SMARCA2 activ	hgDAF-12 ag	hgDAF12 conf	LXRb DAF12 ctr
Cc1cc(C)cc(N(CC(=O)Nc2ccc(-c3nc4ccc(C)cc4s3)cc2)S(C)(=O)=O)c1	-1	3	-1	3	6	10	x	x
CCN1CCN(CCCNC(=O)c2cc3c(=O)oc4ccc(C)cc4c3s2)CC1	2	0	-1	2	-1	1	x	x
CC(C)(C)N(Cc1ccccc1)C(=O)COC(=O)C1CCCCC1	4	1	0	-1	-7	0	x	x
O=C(NCCOC(=O)Nc1cccc2ccccc12)OCc1ccccc1	0	-2	0	-1	0	0	x	x
Cc1cccc(C(=O)N/N=C/c2ccoc2)c1	0	1	-1	-1	6	3	x	x
CC(C)(C)c1ccc(-n2ncc3c2CCCC3NC(=O)c2ccco2)cc1 (stereo not given)	-2	-3	-2	-3	-4	-2	x	x
CN(C(=O)COC(=O)c1cc(S(=O)(=O)N2CCOCC2)ccc1Cl)C1CCS(=O)(=O)C1 (stereo not given)	0	0	-1	0	1	1	x	x
CCCCN=Cc1sc2ccc(OCC)cc2c1O	0	0	-1	0	1	4	x	x
CCOc1cc(C(=O)NCC(C)CN(C)C)cc(OCC)c1OCC (stereo not given)	0	-1	-1	-1	-2	1	x	x
Cc1cccc(-c2nnn3c2nc(NCCc2ccc(S(N)(=O)=O)cc2)c2ccccc23)c1	-2	0	0	3	7	0	x	x
CNc1oc(/C=C/c2ccccc2)nc1C#N	1	2	1.6*	5	1	13*	18*	1
O=c1c2ccccc2nc(-c2ccco2)n1Cc1ccccc1	2	1	-1	3	4	14*	12*	0
CCOC(=O)CSc1nc(-c2ccncc2)ccc1C#N	2	3	0.9*	4	4	17*	16*	1
C/C(=C\c1ccccc1)C(=O)Nc1nccs1	3	1	1	4	6	16*	12*	0
CC1(C(=O)OCC(=O)c2c[nH]c3ccccc23)CC1(Cl)Cl (stereo not given)	1	2	1.6*	5	8	14*	15*	0
C/C(=N\O)c1ccc(N2C(=O)C3CC=C(Cl)CC3C2=O)cc1 (stereo not given)	5.0*	4	0	4	7	14*	15*	1
Fc1ccc(OCc2nc(-c3cccs3)no2)cc1	3	3	0	3	4	16*	12*	0
C#CCN1CC(N2CCN(CCO)CC2)CS1(=O)=O (stereo not given)	x	-1	-1	-2	-1	-2	x	x
CC(=O)N1c2ccccc2N=C(c2ccc(C(F)(F)F)cc2)C1C(=O)NC(C)C (stereo not given)	x	1	0	2	-6	1	x	x
COc1ccc2ccccc2c1C1NC(=O)c2ccccc2N1 (stereo not given)	-3	-4	-1	-1	1	14*	-1	0
CN(C)S(=O)(=O)c1ccc(Cl)c(C(=O)OCC(=O)NNC(=O)c2cccs2)c1	0	0	-1	0	3	-3	x	x
O=C(Nc1cccnc1)c1sc2cccc(F)c2c1Cl	1	4.1*	-1	6.0*	1	17*	15*	0
